Source: PubChem
CYP2C9 inhib: inhibitors of human CYP2C9; P11712; CYP2C9 Supersomes, luciferin-H conversion, luminescence; inhibition, % at 5 µM; hit rate 20% among 96,000; AID 777;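 active means blocking of liver enzyme CYP2C9 beyond about 50% at 5 µM, limit read from the data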
CYP2C19 act: activators of human cytochrome P450 2C19 | P33261 | recombinant CYP2C19, luciferin-H EGE luminescence; active compounds read high; 0 = fully inhibited enzyme, 1 = untreated enzyme | activation factor at 5 µM | 96,000 tested, under 10 active | AID 1025;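 active means activation factor of at least 2 at 5 µM in the primary screen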;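 further: 0 = wells with 2.5 mM tranylcypromine and 1 = vehicle-only wells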
Target sequence (P33261 whole entry, looked up): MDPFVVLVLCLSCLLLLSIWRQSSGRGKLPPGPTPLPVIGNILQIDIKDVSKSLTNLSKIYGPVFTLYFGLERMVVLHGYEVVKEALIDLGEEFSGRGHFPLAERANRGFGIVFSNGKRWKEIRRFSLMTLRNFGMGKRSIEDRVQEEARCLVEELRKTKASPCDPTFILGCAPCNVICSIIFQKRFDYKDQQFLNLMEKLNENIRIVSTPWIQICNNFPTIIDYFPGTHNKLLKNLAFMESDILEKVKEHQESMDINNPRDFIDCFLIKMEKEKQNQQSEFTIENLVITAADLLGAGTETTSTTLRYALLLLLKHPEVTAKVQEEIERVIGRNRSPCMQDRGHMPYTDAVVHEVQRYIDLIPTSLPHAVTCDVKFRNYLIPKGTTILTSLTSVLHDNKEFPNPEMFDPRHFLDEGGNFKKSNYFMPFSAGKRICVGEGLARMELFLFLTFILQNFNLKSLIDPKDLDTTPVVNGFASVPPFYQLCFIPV
Cav32 inh: human Cav3.2 channel inhibition, primary screen | O95180 | Cav3.2-expressing cells, Fluo-4 calcium fluorescence FDSS; active compounds read low | B-score at 10 µM | hit rate 4% among 100,000 | AID 449739;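 active means single-dose well whose peak fluorescence ratio is a statistical outlier from its plate by either plate-standardised score or position-corrected B-score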
CYP2C19 inhib: human CYP2C19 inhibition. hit rate 21% among 96,000. inhibition, % at 5 µM. CYP2C19 Supersomes, luciferin-H EGE luminescence, 30 min. P33261;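 active means CYP2C19 inhibition above a set limit at 5 µM in the primary screen, cut at about 50% in these data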;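 further: plate controls were negative control wells for no effect and 2.5 mM tranylcypromine positive control for full effect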
CYP2C9 act: increases human cytochrome P450 2C9 activity | AID 1024 | recombinant CYP2C9, luciferin-H conversion, luminescence; active compounds read high; factor 1 = untreated enzyme, 0 = blocked | hit rate 1.4% among 96,000 | activation factor at 5 µM | P11712;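 active means activation factor of 2 or more for CYP2C9 at a 5 µM dose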;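 further: 0 = sulfaphenazole-blocked wells and 1 = vehicle-only wells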
* marks the source's active call; other numbers are inactive results; / = no result shown. Shown are actives, neighbours in structure and some others; about 27% of the full set was active somewhere.

SMILES	CYP2C9 inhib	CYP2C19 act	Cav32 inh	CYP2C19 inhib	CYP2C9 act
O=C(N1CCN(c2cccc(Cl)c2)CC1)C1(S(=O)(=O)c2ccc(Cl)cc2)CC1	22	0.4	-4.7*	57*	0.8
Cc1ccc(CNc2oc(COc3ccccc3Cl)nc2C#N)cc1	61*	0.7	-0.68	30	0.4
O=C(c1ccco1)N1CCN(c2ccc(S(=O)(=O)N3CCCC3)cc2)CC1	14	1.1	1.5	-12	0.9
O=C1c2ccccc2C(=O)c2c(NCc3cccnc3)cccc21	79*	0	-0.63	99*	0.2
CS(=O)(=O)N(CC(=O)N1CCN(c2cccc(Cl)c2)CC1)c1cccc(F)c1	-1	1	-6.3*	-5	1
Clc1ccc(CNCCC2=CCCCC2)cc1	22	0	-1.8	100*	0.8
CC(=O)N1CCc2cc(Br)cc(S(=O)(=O)N3CCCCCC3)c21	-41	0.6	1.6	37	1.4
CCOC(=O)c1cnc(-c2ccccc2)nc1Oc1cccc(Cl)c1	51*	1	-0.31	3	0.5
C(=C\c1cccc2ccccc12)/c1nnc(-c2cccs2)o1	-35	0.9	-3.1	10	1.4
Cc1cc(C)n(C(=O)CSc2nnc(SCC(=O)n3nc(C)cc3C)s2)n1	-15	1.2	0.19	-20	1.1
COc1cccc(N=c2oc3c(C)ncc(CO)c3cc2C(=O)Nc2ccccc2OC)c1	77*	0.8	/	22	0.2
C=CCC(=O)OCC(=O)Nc1ccc(Oc2ccccc2)cc1	-6	0.9	/	6	1.1
O=C(CNC(=O)c1ccccc1)NC1(C(=O)NC2CCCC2)CCCCC1	4	0.9	-1.5	9	1
CCOC(=O)c1cccc(NC(=O)CSc2nc3ccccc3c(=O)n2CC)c1	51*	0.9	0.65	8	0.5
COc1ccccc1-n1c(=S)sc2c(=O)n(Cc3ccco3)c(SC)nc21	76*	0.4	-1.8	64*	0.2
CC(=O)Nc1ccc(/C(C)=N/NS(=O)(=O)c2ccc(C)cc2)cc1	71*	0.8	/	24	0.3
Cc1cc(O)c(C(C)C)cc1NC(=O)c1ccc(Cl)cc1	3	0.5	-6.3*	49	1
O=c1c(-c2ccnn2-c2ccc(F)cc2)cnc2n1CCS2	8	0.2	0.95	79*	0.9
CCN(C(=S)Nc1ccccc1F)C1CCCCC1	13	0.6	-0.52	42	0.9
CCOC(=O)C1=C(C)N(C)C(C)=C(C(=O)OCC)C1c1ccc(C(=O)OC)cc1	99*	0	-7*	99*	0
O=C(N/N=C/c1c[nH]c2ccccc12)c1ccn(Cc2ccc(Cl)cc2)n1	2	0.4	-3	65*	1
O=C1CN(C(=O)c2cc(Br)c(Br)s2)c2ccccc2N1	46	1	-5.6*	-1	0.5
O=C(CN1C(=O)c2ccccc2C1=O)OC(C(=O)c1ccc(Cl)cc1)c1ccccc1 (centres undefined)	45	0.5	-2.7	45	0.6
Cc1ccc(N2C(=O)C(Cl)=C(NCc3ccccc3)C2=O)c(C)c1	53*	0.5	-2.4	51*	0.5
O=C1c2ccccc2C(Nc2ccc(S(=O)(=O)N3CCCCC3)cc2)N1c1ccccn1 (centres undefined)	/	/	-3	/	/
SMILES	CYP2C9 inhib	CYP2C19 act	Cav32 inh	CYP2C19 inhib	CYP2C9 act
CSc1nsc(SC)c1C(=O)N1CCN(S(=O)(=O)c2ccc(C)cc2)C1C (centres undefined)	74*	0.6	0.015	42	0.3
CCn1c(Cc2ccccc2)nnc1SCC(=O)Nc1nc(C)c(C)s1	-13	0.8	-0.11	24	1.1
O=C(COC(=O)c1ccc2c(c1)OCO2)NCc1ccc2c(c1)OCO2	-23	0.6	0.54	40	1.2
COC(=O)c1[nH]c(=O)c2ccccc2c1OCc1ccccc1	10	0.8	-0.029	20	0.9
c1csc(Cn2c(-c3cccs3)nc3ccccc32)c1	94*	0.1	-3.8	87*	0.1
Cc1ccc(C)c(CSc2nnc([C@@H](N)C(C)C)o2)c1	-71	0	-0.35	100*	1.7
CCCn1c(-c2ccc(F)cc2)cnc1SCC(=O)O	14	0.9	0.95	6	0.9
COC(=O)c1ccc(COC(=O)c2ccc(CS(=O)(=O)c3ccc(C)cc3)cc2)cc1	43	1	-0.15	0	0.6
CCC(C)NC(=O)CSc1nc2n[nH]c(C)c2c(=N)n1-c1ccc(OC)cc1 (centres undefined)	-4	0.9	1.6	5	1
CCOC(=O)C(C)Sc1nc2c(c(=O)[nH]c(=O)n2C)n1CCc1ccccc1 (centres undefined)	52*	0.6	0.31	40	0.5
CCCOc1ccc(N2C(=O)CC(N3CCC(c4nncn4CC)CC3)C2=O)cc1 (centres undefined)	64*	0.8	/	15	0.4
CC1CN(c2ccc(Oc3ccccc3)cc2)c2nc3c(c(=O)[nH]c(=O)n3C)n2C1 (centres undefined)	9	1	0.21	-5	0.9
Cc1[nH]c2ccccc2c1SCCN	/	/	-0.45	/	/
COc1ccc(C2C(C(=O)N3CCOCC3)CCC(=O)N2c2cc(OC)c(OC)c(OC)c2)cc1 (centres undefined)	/	/	0.1	/	/
COc1ccc(OC)c(S(=O)(=O)Nc2ccc(C(N)=O)cc2)c1	30	0.4	0.76	60*	0.7
CCn1c(CCC(=O)Nc2nc3c(s2)CCCC3)nc2cc(S(=O)(=O)N(C)C)ccc21	91*	0.2	-1.4	75*	0.1
COc1ccccc1N1C(=O)c2ccccc2NC1c1ccncc1 (centres undefined)	56*	0.6	/	39	0.4
Cc1ccc(S(=O)(=O)N2CCC(=O)N(CCOC(=O)Nc3cccc(Cl)c3)CC2)cc1	/	/	-0.46	/	/
Cc1ccc(S(=O)(=O)N2CCN(c3nc4ccccc4nc3-n3nc(C)cc3C)CC2)cc1	30	0.8	/	16	0.7
Cc1cc(C)n(-c2nc3c(c(=O)n(C)c(=O)n3C)n2C)n1	-16	1.1	-0.34	-11	1.2
O=C(N1CCOCC1)C1(c2ccc(Cl)cc2)CCCC1	-4	0.1	-0.81	88*	1
O=S(=O)(NCCSc1ccccc1)c1ccc2c(c1)OCCO2	2	0.1	-5*	87*	1
Cc1c(N(C(=O)Nc2ccccc2)C2=NCC(C)S2)c(=O)n(-c2ccccc2)n1C (centres undefined)	74*	0.7	1.2	32	0.3
COC(=O)CCC(=O)Nc1ccc(S(=O)(=O)N2CCCCCC2)cc1	43	0.8	0.11	22	0.6
CCOC(=O)C1CCN(C(=O)COC(=O)c2ccc(Br)o2)CC1	23	0.8	-0.0018	24	0.8
Cc1nn(Cc2ccc(Cl)cc2)c(C)c1NC(=O)c1cc(-c2ccc3c(c2)OCO3)on1	54*	0.7	-3.1	34	0.5
CCOC(=O)c1cc(-c2ccccc2)sc1N	/	/	-1.1	/	/
CCOC(=O)C1=C(Cc2ccc(Cl)cc2)C(=O)c2ccccc2C1=O	95*	0	-1.7	100*	0.1
COc1ccc(C2OC(=O)CC2C(=O)N2CCN(c3cc(Cl)ccc3C)CC2)cc1OC (centres undefined)	85*	0.3	-1.9	73*	0.2
